Growth inhibition data for nine compounds are collected here from PubChem BioAssay (NCI).

About 79,000 compounds went through this panel and 15% of them were active in at least one assay; those are over-represented in the sample as a whole. Values without a mark were called inactive. The source made the active and inactive calls. No stated cut-off is given here; in the data, active means growth inhibition above about 70%; inactive means the rest. *1 amine or outer side, *2 acyl side, *3 side chain or, on linkers, in order; H or OH if unused. Where a SMILES comes first, the peptide text is derived from it. Bridges are numbered along the chain shown (N, C = ends). [ ]: non-standard residue; d: D form. The star is where a group is joined. ξ: configuration not given here. ξOrn(4,5-diOH) = O=C(C(CC(O)C(O)N[*:3])N[*:1])[*:2]; ξhTyr(βξ-OH,γξ-OH) = NC(C(=O)O)C(O)C(O)c1ccc(O)cc1; ξPro(3ξ-OH,4ξ-Me) = CC1CNC(C(=O)O)C1O; X1 = CCCCC/C=C/C/C=C\CCCCCCCC(=O)*; Hyp = O=C(O)[CH]1C[CH](O)CN1

A short description of assay [1]: NCI Yeast Anticancer Drug Screen. Data for the rad50 strain (AID 155).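 Further: 0% = growth of vehicle-only cultures of the same strain.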 The settings on record: S. cerevisiae rad50 strain growth inhibition, active compounds read high. An outline of the steps: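 Inhibition values express reduced yeast growth in compound-treated cultures relative to vehicle-treated controls.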
Assay [2] in a line: NCI Yeast Anticancer Drug Screen. Data for the mec2-1 strain (AID 157). The settings on record: S. cerevisiae mec2-1 strain, active compounds read high. The gist of the method:
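Vehicle-treated cultures served as reference for growth inhibition of compound-exposed mec2-1 yeast.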

Assay [3] is described as follows: NCI Yeast Anticancer Drug Screen. Data for the sgs1 mgt1 strain (AID 161).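 Further: 0% = growth of cultures given vehicle only.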 The settings on record: S. cerevisiae sgs1 mgt1 strain, active compounds read high. An outline of the steps:
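Inhibition of yeast growth, normalised to vehicle-treated controls, is reported for a strain bearing genetic alterations in DNA damage repair.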

A short description of assay [4]: NCI Yeast Anticancer Drug Screen. Data for the cln2 rad14 strain (AID 165).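 Further: 0% = growth equal to vehicle treated cultures.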 The settings on record: S. cerevisiae cln2 rad14 strain, active compounds read high. The gist of the method: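 Each compound was tested on cln2 rad14 yeast. Inhibition of growth was calculated against vehicle-exposed controls.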
The nature of assay [5]: NCI Yeast Anticancer Drug Screen. Data for the bub3 strain (AID 167). The following applies: S. cerevisiae bub3 mutant strain, active compounds read high. The gist of the method: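 Steps: expose the mutant yeast strain to compound; grow alongside vehicle-treated cultures; measure growth; express inhibition against the vehicle cultures.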
Assay [6] can be described thus: NCI Yeast Anticancer Drug Screen. Data for the mlh1 rad18 strain (AID 175). The settings on record: S. cerevisiae mlh1 rad18 strain growth inhibition, active compounds read high. The gist of the method: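 Vehicle-treated cultures served as the reference for growth inhibition in a yeast strain carrying DNA damage repair alterations exposed to each compound.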
Setting [7] is: at 5.0 µM (retest, dose inferred, filed as 0.5).
[8] abbreviates: at 50.0 µM (retest, dose inferred, filed as 5.0).

Regarding `O/N=C(/CCc1ccccc1Cl)c1ccccc1`, the growth inhibition in assay [1] (setting [7]) was 3%; in assay [1] (setting [8]), 34%; in assay [1] (at 50.0 µM), 94% (active); in assay [2] (setting [7]) it was -5%; in assay [2] (setting [8]), 55%; in assay [2] (at 50.0 µM), 93.6% (active). The growth inhibition in assay [3] (setting [7]) is 3%; in assay [3] (setting [8]), 75% (active); in assay [3] (at 50.0 µM) it was 96.3% (active); in assay [4] (setting [7]) it was -2%; in assay [4] (setting [8]), 41%; in assay [4] (at 50.0 µM), 90.1% (active). For the same compound, the growth inhibition in assay [5] (setting [7]) is 6%; in assay [5] (setting [8]), 61%; in assay [5] (at 50.0 µM), 87.2% (active); in assay [6] (setting [7]), 1%; in assay [6] (setting [8]), 80% (active); in assay [6] (at 50.0 µM), 93.3% (active).

In the case of `CCCCC/C=C/C/C=C\CCCCCCCC(=O)NC1CC(O)C(O)NC(=O)C2C(O)C(C)CN2C(=O)C(C(C)O)NC(=O)C(C(O)C(O)c2ccc(O)cc2)NC(=O)C2CC(O)CN2C(=O)C(C(C)O)NC1=O` (stereo not drawn) (X1-[ξOrn(4,5-diOH)]T[Hyp][ξhTyr(βξ-OH,γξ-OH)]T[ξPro(3ξ-OH,4ξ-Me)]; lactam 1-C; configuration not given here), the growth inhibition is 3% in assay [1] (setting [7]); 93% (active) in assay [1] (setting [8]); 89% (active) in assay [1] (at 50.0 µM); 51% in assay [2] (setting [7]); 98% (active) in assay [2] (setting [8]); 90.8% (active) in assay [2] (at 50.0 µM). Besides, the growth inhibition is 51% in assay [3] (setting [7]); 93% (active) in assay [3] (setting [8]); 90.3% (active) in assay [3] (at 50.0 µM); 9% in assay [4] (setting [7]); 95% (active) in assay [4] (setting [8]); 83.8% (active) in assay [4] (at 50.0 µM). Moreover, the growth inhibition was 11% in assay [5] (setting [7]); 97% (active) in assay [5] (setting [8]); 89.9% (active) in assay [5] (at 50.0 µM); 40% in assay [6] (setting [7]); 96% (active) in assay [6] (setting [8]); 88.6% (active) in assay [6] (at 50.0 µM).

With `Oc1ccc(COCCBr)c2cccnc12`, the growth inhibition is 8% in assay [1] (setting [7]); 98% (active) in assay [1] (setting [8]); 98.8% (active) in assay [1] (at 50.0 µM); -2% in assay [2] (setting [7]); 99% (active) in assay [2] (setting [8]); 99.5% (active) in assay [2] (at 50.0 µM). Moreover, the growth inhibition is 4% in assay [3] (setting [7]); 99% (active) in assay [3] (setting [8]); 99.2% (active) in assay [3] (at 50.0 µM); 8% in assay [4] (setting [7]); 98% (active) in assay [4] (setting [8]); 98.5% (active) in assay [4] (at 50.0 µM). The growth inhibition is 1% in assay [5] (setting [7]); 98% (active) in assay [5] (setting [8]); 99.2% (active) in assay [5] (at 50.0 µM); 30% in assay [6] (setting [7]); 99% (active) in assay [6] (setting [8]); 99.2% (active) in assay [6] (at 50.0 µM).

As for `COc1cc(/C=C2\CCc3ccccc3C2=O)ccc1O`, the growth inhibition in assay [1] (setting [7]) was -18%; in assay [1] (setting [8]), 99% (active); in assay [1] (at 50.0 µM), 89.2% (active); in assay [2] (setting [7]), -14%; in assay [2] (setting [8]), 100% (active); in assay [2] (at 50.0 µM) it was 92.2% (active). The growth inhibition in assay [3] (setting [7]) was -28%; in assay [3] (setting [8]), 99% (active); in assay [3] (at 50.0 µM), 88% (active); in assay [4] (setting [7]) it was 5%; in assay [4] (setting [8]), 99% (active); in assay [4] (at 50.0 µM) it was 90.8% (active). Also, the growth inhibition in assay [5] (setting [7]) was 24%; in assay [5] (setting [8]) it was 99% (active); in assay [5] (at 50.0 µM) it was 91.5% (active); in assay [6] (setting [7]), -20%; in assay [6] (setting [8]), 99% (active); in assay [6] (at 50.0 µM), 84.3% (active).

For `O=C1c2ccccc2S(=O)(=O)CC1Br` (configuration not stated), the growth inhibition in assay [1] (setting [7]) was -7%; in assay [1] (setting [8]), 96% (active); in assay [1] (at 50.0 µM) it was 99.2% (active); in assay [2] (setting [7]), -21%; in assay [2] (setting [8]), 85% (active); in assay [2] (at 50.0 µM) it was 99.7% (active). The growth inhibition in assay [3] (setting [7]) was 13%; in assay [3] (setting [8]) it was 98% (active); in assay [3] (at 50.0 µM) it was 99.3% (active); in assay [4] (setting [7]), 6%; in assay [4] (setting [8]) it was 58%; in assay [4] (at 50.0 µM), 99.3% (active). The growth inhibition is -4% in assay [5] (setting [7]); 89% (active) in assay [5] (setting [8]); 99.4% (active) in assay [5] (at 50.0 µM); 30% in assay [6] (setting [7]); 98% (active) in assay [6] (setting [8]); 99.2% (active) in assay [6] (at 50.0 µM).

Regarding `O=C(c1cc2c(C(F)(F)F)onc2c2ccccc12)C(F)(F)F`, the growth inhibition in assay [1] (setting [7]) was -8%; in assay [1] (setting [8]) it was 5%; in assay [1] (at 50.0 µM) it was 76.7% (active); in assay [2] (setting [7]), -17%; in assay [2] (setting [8]) it was 9%; in assay [2] (at 50.0 µM) it was 44.9%. Further, the growth inhibition was -8% in assay [3] (setting [7]); -2% in assay [3] (setting [8]); 50.6% in assay [3] (at 50.0 µM); 0% in assay [4] (setting [7]); 28% in assay [4] (setting [8]); 64.8% in assay [4] (at 50.0 µM). For the same compound, the growth inhibition was 12% in assay [5] (setting [7]); 42% in assay [5] (setting [8]); 38.9% in assay [5] (at 50.0 µM); 0% in assay [6] (setting [7]); 26% in assay [6] (setting [8]); 36.4% in assay [6] (at 50.0 µM).

`O=C(CNc1ccc(Cl)cc1)Nn1c(-c2ccccc2)nc2ccccc2c1=O`: the growth inhibition in assay [1] (setting [7]) is 8%; in assay [1] (setting [8]) it was 29%; in assay [1] (at 50.0 µM), 64.7%; in assay [2] (setting [7]), -9%; in assay [2] (setting [8]), 42%; in assay [2] (at 50.0 µM), 56.6%. In addition, the growth inhibition in assay [3] (setting [7]) is 10%; in assay [3] (setting [8]), 30%; in assay [3] (at 50.0 µM), 79% (active); in assay [4] (setting [7]), 11%; in assay [4] (setting [8]), 32%; in assay [4] (at 50.0 µM) it was 45.2%. Also, the growth inhibition in assay [5] (setting [7]) was -7%; in assay [5] (setting [8]) it was 31%; in assay [5] (at 50.0 µM), 62.1%; in assay [6] (setting [7]), 4%; in assay [6] (setting [8]), 51%; in assay [6] (at 50.0 µM), 81.3% (active).

In the case of `O=C1c2c(Br)c(Br)c(Br)c(Br)c2C(=O)N1c1nccs1`, the growth inhibition is -1% in assay [1] (setting [7]); 51% in assay [1] (setting [8]); 75.4% (active) in assay [1] (at 50.0 µM); -4% in assay [2] (setting [7]); 72% (active) in assay [2] (setting [8]); 70.8% (active) in assay [2] (at 50.0 µM). Besides, the growth inhibition is -10% in assay [3] (setting [7]); 54% in assay [3] (setting [8]); 75% (active) in assay [3] (at 50.0 µM); -20% in assay [4] (setting [7]); 25% in assay [4] (setting [8]); 45.5% in assay [4] (at 50.0 µM). Besides, the growth inhibition was 11% in assay [5] (setting [7]); 70% (active) in assay [5] (setting [8]); 69.4% in assay [5] (at 50.0 µM); 21% in assay [6] (setting [7]); 72% (active) in assay [6] (setting [8]); 72.3% (active) in assay [6] (at 50.0 µM).

On to `COc1ccc(-c2cc(-c3ccc4c(c3)CC(C)O4)nc(N)n2)cc1` (configuration not stated), for which the growth inhibition in assay [1] (setting [7]) is 20%; in assay [1] (setting [8]) it was 1%; in assay [1] (at 50.0 µM), 90.8% (active); in assay [2] (setting [7]) it was 0%; in assay [2] (setting [8]), -14%; in assay [2] (at 50.0 µM) it was 90.8% (active). Further, the growth inhibition is 20% in assay [3] (setting [7]); 3% in assay [3] (setting [8]); 91.2% (active) in assay [3] (at 50.0 µM); 19% in assay [4] (setting [7]); 15% in assay [4] (setting [8]); 86.5% (active) in assay [4] (at 50.0 µM). For the same compound, the growth inhibition in assay [5] (setting [7]) was 19%; in assay [5] (setting [8]), 15%; in assay [5] (at 50.0 µM), 88.7% (active); in assay [6] (setting [7]), -16%; in assay [6] (setting [8]), -19%; in assay [6] (at 50.0 µM), 88.7% (active).
